PLK1 PBD inh – qHTS for Inhibitors of PLK1-PDB (polo-like kinase 1 - polo-box domain): Primary Screen. Plk1 PBD binding of FITC phosphopeptide, fluorescence polarization. 2.8% of 360,000 active. Potency, µM, for inactives: max response, negative = inhibition, usual class: inhibitors. Serine/threonine-protein kinase PLK1 (Homo sapiens), P53350. AID 720504, 2013; also: series mostly up to about 57 µM; % is scaled to controls: 0 for no effect and ±100 for the full control effect; nearly all actives have a fitted effect of over 65% in size
G9a block – qHTS Assay for Inhibitors of Histone Lysine Methyltransferase G9a. Histone-lysine N-methyltransferase EHMT2 (Homo sapiens), Q96KQ7. G9a H3K9 monomethylation, AlphaScreen, 2 h. Potency, µM (series often up to 102 µM), for the others: at the top dose activity, negative = inhibition, most hits filed as inhibitors. 8.8% of 350,000 active. AID 504332, 2011; also: % is scaled to controls: 0 for no effect and ±100 for the full control effect; nearly all actives have a fitted effect of over 75% in size
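Readings reflect AlphaScreen signal from monomethyl-H3K9 antibody detection. HMT at 20 nM; substrate b-H3K9 500 nM; cofactor SAM 20 uM; 2 h RT reaction; compounds tested as titrations in qHTS with 15 min preincubation.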
BAZ2B inh – qHTS Assay for Inhibitors of BAZ2B; Potency, µM (doses to about 114 µM), for the others: top-dose activity change, negative = inhibition, actives largely listed as inhibitors; Bromodomain adjacent to zinc finger domain protein 2B (Homo sapiens), Q9UIF8; AlphaScreen BAZ2B-H3K14Ac peptide displacement; 4.4% of 360,000 active; also: % is scaled to controls: 0 for no effect and ±100 for the full control effect; nearly all actives have a fitted effect of over 60% in size
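In this displacement format the biotinylated H3(5-23) peptide acetylated at Lys14 serves as ligand at 50 nM, with BAZ2B at 50 nM in PBS pH 7.4 containing 0.01% Tween-20. Donor and acceptor beads are 10 ug/mL final.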
JMJD2A Tudor inh – qHTS Assay for Inhibitors of JMJD2A-Tudor Domain. AlphaScreen JMJD2A-Tudor / H3K4me3 peptide binding. AID 504339, 2011. 4.4% of 390,000 active. Potency, µM (top dose mostly 114 µM), for the others: at the top dose activity change, negative = inhibition, actives largely listed as inhibitors. Lysine-specific demethylase 4A (Homo sapiens), O75164; also: % is scaled to controls: 0 for no effect and ±100 for the full control effect; nearly all actives have a fitted effect of over 50% in size
Target sequence (O75164 whole entry, looked up, the tested form may be a part): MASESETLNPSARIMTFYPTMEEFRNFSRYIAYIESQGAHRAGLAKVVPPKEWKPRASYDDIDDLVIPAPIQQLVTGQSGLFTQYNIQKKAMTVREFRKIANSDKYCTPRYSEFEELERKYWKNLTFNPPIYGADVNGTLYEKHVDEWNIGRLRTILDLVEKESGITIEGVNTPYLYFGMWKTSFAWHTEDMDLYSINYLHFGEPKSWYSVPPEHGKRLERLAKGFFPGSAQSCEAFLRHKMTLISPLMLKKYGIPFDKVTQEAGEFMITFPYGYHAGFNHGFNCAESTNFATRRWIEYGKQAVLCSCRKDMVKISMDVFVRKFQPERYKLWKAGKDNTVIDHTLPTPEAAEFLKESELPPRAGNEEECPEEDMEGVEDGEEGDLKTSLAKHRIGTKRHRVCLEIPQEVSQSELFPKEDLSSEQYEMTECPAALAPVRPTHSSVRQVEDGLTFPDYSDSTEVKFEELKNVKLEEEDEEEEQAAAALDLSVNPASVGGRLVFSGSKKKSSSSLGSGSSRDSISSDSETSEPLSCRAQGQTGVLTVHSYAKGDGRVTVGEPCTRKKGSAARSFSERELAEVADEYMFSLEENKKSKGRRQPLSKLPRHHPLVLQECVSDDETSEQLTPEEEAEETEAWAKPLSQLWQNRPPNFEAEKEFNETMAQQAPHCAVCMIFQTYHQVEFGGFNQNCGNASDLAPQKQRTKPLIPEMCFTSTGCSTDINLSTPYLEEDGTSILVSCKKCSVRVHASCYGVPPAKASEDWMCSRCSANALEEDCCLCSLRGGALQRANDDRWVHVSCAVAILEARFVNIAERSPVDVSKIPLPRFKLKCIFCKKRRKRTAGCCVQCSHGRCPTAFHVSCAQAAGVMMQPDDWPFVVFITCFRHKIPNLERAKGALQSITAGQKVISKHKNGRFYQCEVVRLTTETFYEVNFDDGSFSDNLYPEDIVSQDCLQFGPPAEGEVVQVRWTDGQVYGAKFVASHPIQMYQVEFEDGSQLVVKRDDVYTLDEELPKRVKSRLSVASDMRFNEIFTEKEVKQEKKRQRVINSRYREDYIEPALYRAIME
HP1b binding inh – HTS for Inhibitors of HP1-beta Chromodomain Interactions with Methylated Histone Tails. Chromobox protein homolog 1 (Homo sapiens), P83916. AlphaScreen HP1-beta / biotin-H3K9me3 peptide binding. Potency, µM (doses to about 114 µM), for inactives: at the highest dose activity change, negative = inhibition, usual class: inhibitors. 0.56% of 390,000 active. AID 540317, 2011; also: nearly all actives have a fitted effect of over 70% in size
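Compound inhibition of the preformed complex between 50 nM HP1-beta and 50 nM biotinylated H3K9me3 peptide was read by AlphaScreen. Buffer was PBS pH 7.4 with 0.01% Tween-20. Incubations ran 30 min at room temperature, with 10 ug/mL donor/acceptor beads.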
Sfp PPTase inh – qHTS Assay for Inhibitors of Bacillus subtilis Sfp phosphopantetheinyl transferase (PPTase) | 4'-phosphopantetheinyl transferase ffp (Bacillus subtilis), Q9F4F7 | Biochemical Sfp PPTase activity, qHTS | Potency, µM, inactives show largest response in the series, negative = inhibition, hits mostly inhibitors | 3.5% of 310,000 active;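 also: the enzyme is Sfp with the accession as filed and its product quenches rhodamine fluorescence; 0% = enzyme reaction without inhibitor and -100% = no enzyme wells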
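Sfp 15 nM + cpd, 15 min RT; start w/ rhodamine-CoA 5 uM, BHQ-2-YbbR 12.5 uM (final); 50 mM Hepes pH 7.6, 10 mM MgCl2, 0.01% NP-40, 0.01% BSA; read 525/598 nm at 0 and 30 min.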
The depositor's hits bear a star; u = inconclusive; x = not tested or not shown; ! = repeats disagree; [ ] = remark or other dose. In the library only some 12% were active in any assay of this set; here they are far more common. Calls follow the shape of the dose curve; as a rule, active = well fitted curve in the direction sought with a large enough effect; inconclusive = small, poorly fitted or top-dose-only effect, or another doubt; inactive = no such curve, though single readings can be large; an effect the other way counts as inactive or inconclusive. Potency is read from the fitted curve at half-maximal effect.

SMILES	PLK1 PBD inh	G9a block	BAZ2B inh	JMJD2A Tudor inh	HP1b binding inh	Sfp PPTase inh
CC1=CC(=O)C=C(C)C1=NOc1ccccc1[N+](=O)[O-]	-12%	25µM*	1%	-28%	5%	5.6µM*
Cc1cc(Cl)ccc1NC(=O)CN(c1ccccc1Br)S(C)(=O)=O	x	5%[59 µM]	3%	-13%	10%	x
CC(=O)Nc1ccc(Sc2ccc([N+](=O)[O-])o2)cc1	21µM*	x	x	-30%	-24%	x
Cc1ccn(CC(=O)N2CCCC(N3CCN(Cc4ccc5c(c4)OCO5)CC3)C2)n1 (stereo unspecified)	-3%	u	-9%	-3%	16%	13%
Clc1ccc(-c2nc3ccccn3c2CN2CCCCC2)cc1	-11%	-27%	-32%	-16%	12%	9%
COc1ccc(-c2nc3cnc(N4CCN(C)CC4)nc3n(Cc3ccc(F)cc3)c2=O)cc1	x	20%[0.501 µM]	x	x	x	u
Cc1cc(O)c(C(c2ccc(Cl)cc2)N2CCN(c3ccccc3)CC2)c(=O)n1Cc1ccco1 (stereo unspecified)	x	u	-25%	-32%	16%[57 µM]	x
COc1ccc(NC(=O)c2cc(N3C(=O)C4C5CCC(C5)C4C3=O)ccc2Cl)c(OC)c1 (stereo unspecified)	-22%	-38%	-38%	-28%	38%	7%
CCOCCCn1c(=S)[nH]c2cc(C(=O)NCC(OC)OC)ccc2c1=O	-14%	25µM*	u	-18%	48%	-16%
COc1cccc(N2CC(C(=O)Nc3nnc(SCC(=O)N4CCCC4)s3)CC2=O)c1 (stereo unspecified)	u	u	-16%	-15%	13%	-16%
O=C1C(Cl)=C(NCCCN2CCOCC2)C(=O)c2ccccc21	-18%	x	x	u	-20%[57 µM]	x
CCOC(=O)CSc1nc2cc(OC)c(OC)cc2cc1C#N	x	x	x	-9%[57.1 µM]	25%[57 µM]	x
O=C(c1ccncc1)N1CCN(S(=O)(=O)c2ccccc2Br)CC1	2%	-3%[59 µM]	8%	-1%	21%	x
Cc1ccc(-c2csc(NC(=O)c3cccc(C)c3)c2C(=O)O)cc1	u	x	x	0%	17%	x
O=C(NNc1ccc(O)cc1)c1ccc(Br)cc1	-28%	1.6µM*	u	u	u	13µM*
Clc1ccc(-c2nnc3sc(Cc4cccs4)nn23)c(Cl)c1	-6%	40µM*	-32%	-22%	37%	1%
CN(Cc1ccccc1)S(=O)(=O)c1nnc(NC(=O)c2ccccc2Cl)s1	x	4%[59 µM]	-3%	-12%	44%	x
O=S(=O)(c1ccc(F)cc1)N1CCN(S(=O)(=O)c2cc(F)ccc2F)CC1	21µM*	21%[0.501 µM]	-5%	u	-3%	37%
CCCCN1CCc2[nH]c(=S)[nH]c(=O)c2C1	-3%	35µM*	16%	25µM*	-12%	u
COC(=O)c1sc2nc3c(cc2c1N)CCCC3	-7%	23%	0%	-4%	69%	-4%
COc1ccccc1C1C2=C(N=c3s/c(=C/c4cccc(OCC(=O)O)c4)c(=O)n31)c1ccccc1CC2 (stereo unspecified)	u	14µM*	50µM*	35µM*	u	79µM*
COC(=O)CS(=O)(=O)c1cccc2cccnc12	30µM*	12%	-6%	-24%	5%	13%
CCCCC(=O)NC(c1ccc(C(C)C)cc1)c1ccc2cccnc2c1O (stereo unspecified)	-6%	34%[59 µM]	-10%	-15%	54%	15%
CCOc1cc(C(=O)NCc2ccccc2)ccc1OCC(=O)N1CCOCC1	-8%	-66%	-23%	-9%	39%	22%
CN(CC(=O)Nc1ccc(N2CCOCC2)cc1)C(=O)CSc1ccc(Br)cc1	u	x	-10%	-25%	-1%	-4%
SMILES	PLK1 PBD inh	G9a block	BAZ2B inh	JMJD2A Tudor inh	HP1b binding inh	Sfp PPTase inh
CC(=O)c1sc(NC(=O)c2ccc(Br)o2)nc1C	4%	2%	u	7%	35%	5%
S=C(NCc1ccccc1)N1CCn2cccc2C1c1cccnc1 (stereo unspecified)	-10%	-32%	-38%	-35%	-15%	7%
O=C(CNC(=O)c1ccc(Cl)cc1Cl)OCCCn1c(=O)[nH]c2ccccc21	-9%	-30%	6%	-4%	-15%	x
COc1ccc(C2CC(=O)n3nc(C45CC6CC(CC(C6)C4)C5)nc3S2)cc1OC (stereo unspecified)	-8%	11µM*	-10%	-7%	4%	1%
O=C(CSCCO)Nc1cccc2ccccc12	-1%	50µM*	11%	1%	38%	-21%
O=C(NCCCn1ccnc1)C(Cc1ccccc1)N1C(=O)c2ccccc2C1=O (stereo unspecified)	u	-45%[12.7 µM]	u	4%[57.1 µM]	21%	56µM*
C/C(=N\NC(=O)c1c[nH]c2ccccc12)c1ccccn1	-4%	16%	10µM*	50µM*	39%	29%
CCOc1cccc2sc(N(CCCN(C)C)C(=O)c3ccc(S(=O)(=O)N(C)c4ccccc4)cc3)nc12	5%	56µM*	u	u	-19%	u
CCCOc1ccc(CSc2ncn[nH]2)cc1	2.7µM*	13µM*	1%	3.2µM*	u	10%
Cc1ccc2c(CNCc3cccs3)c(C(=O)O)n(Cc3ccc(F)cc3)c2c1	x	-33%[59 µM]	u	-35%	6%	x
COc1cc(C(=O)O)cc(OC)c1OCc1cc(C(=O)O)oc1C	-10%	50µM*	u	u	-5%	17%
C1CCC(C(C[C@@H]2CCCCN2)C2CCCCC2)CC1	x	6%[21.5 µM]	x	x	x	2%
O=C(Nc1ccnn1C1CCN(C2CCCCC2)CC1)c1cccc(F)c1	-18%	x	10%	25µM*	37%	10%
CCC1(OC(=O)CN(C)C)C(=O)OCc2c1cc1n(c2=O)Cc2cc3c(N)cccc3nc2-1 (stereo unspecified)	1%	x	x	16µM*	-10%	x
COC(=O)C1=C(C(=O)OC)[C@@H]2N(C)c3ccccc3[C@@]23C[C@@H](C(=O)OC)N(S(=O)(=O)c2ccc([N+](=O)[O-])cc2)C3=N1	x	x	x	x	x	-12%
COc1cccc(CNS(=O)(=O)c2c(C(=O)N3CCCCCC3)c(C)n(C)c2C)c1	27µM*	12%	-19%[57.1 µM]	22µM*	-6%	21%
CCCCCCCCCCCC1=C(O)C(=O)C=C(O)C1=O	30µM*	x	x	28µM*	u	-9%
O=C(O)c1ccccc1SC1CC(=O)N(c2ccc3c(c2)OCO3)C1=O (stereo unspecified)	-19%	1.6µM*	-29%	-29%	6%	50µM*
COc1cc(NS(=O)(=O)c2cc3[nH]c(=O)c(=O)[nH]c3cc2C)cc(OC)c1OC	-14%	x	u	-27%	67%	-10%

Assay outcomes deposited in PubChem BioAssay by National Center for Advancing Translational Sciences (NCATS).
